Screening data from PubChem.
UCHL1 block: inhibitors of human UCHL1 deubiquitinase | Ubiquitin carboxyl-terminal hydrolase isozyme L1 (Homo sapiens), P09936 | purified UCHL1, Ub-rhodamine cleavage fluorescence | inhibition, % at 20 µM | 47,000 compounds, 0.2% hits
Target sequence (P09936 whole entry, looked up): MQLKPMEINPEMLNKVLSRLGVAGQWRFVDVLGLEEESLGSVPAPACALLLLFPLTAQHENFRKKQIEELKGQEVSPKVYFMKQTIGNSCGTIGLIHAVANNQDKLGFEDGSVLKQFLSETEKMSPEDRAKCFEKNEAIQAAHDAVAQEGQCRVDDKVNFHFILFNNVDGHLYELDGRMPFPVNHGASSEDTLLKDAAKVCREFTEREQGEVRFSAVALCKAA
USP7 inh: inhibitors of human USP7 deubiquitinase | Ubiquitin carboxyl-terminal hydrolase 7 (Homo sapiens), Q93009 | purified USP7, Ub-rhodamine cleavage fluorescence | inhibition, % at 20 µM | 47,000 compounds, 0.3% hits
USP10 inh: inhibitors of human USP10 deubiquitinase. 47,000 compounds, 1.1% hits. AID 1645856, 2021. inhibition, % at 20 µM. purified USP10, Ub-rhodamine fluorescence, 60 min
OTUD3 block: inhibitors of human OTUD3 deubiquitinase | inhibition, % at 25 µM | OTU domain-containing protein 3 (Homo sapiens), Q5T2D3 | 47,000 compounds, 0.7% hits | purified OTUD3, Ub-rhodamine fluorescence, 2 h
The depositor's hits bear a star; nt = not tested or not shown. Only some compounds are listed: those with a hit (about 1.8% of all), similar ones and a draw of the others. Rule as the data show it: active = inhibition above about 30%; inactive = the rest.

SMILES	UCHL1 block	USP7 inh	USP10 inh	OTUD3 block
COc1ccccc1-c1nc(-c2cn(-c3cccc(Cl)c3)nn2)no1	27	51*	71*	17
CC1OC2CC(=O)OC2C2=C1C(=O)c1c(O)cccc1C2=O (stereo not given)	25	-57	-7	45*
COc1ccc(C(=O)COC(=O)c2ccccc2NS(=O)(=O)c2ccc(O)c([N+](=O)[O-])c2)cc1	5	24	63*	36*
COc1cccc(C(=O)Nc2nc(-c3ccc4c(c3)NC(=O)C(C)O4)c(C)s2)c1 (stereo not given)	2	-6	1	0
O=C(CCc1nc(-c2ccc(S(=O)(=O)N3CCCC3)cc2)no1)N1CCCCC1	-4	-3	2	-1
COc1ccc(-c2coc3cc(O[C@@H]4O[C@H](CO)[C@@H](O)[C@H](O)[C@H]4O)ccc3c2=O)cc1	8	6	3	3
Fc1ccccc1-c1nnc(SCc2ccccc2)n1Cc1ccccc1	6	1	12	35*
CC[C@H](C)C[C@H]1CC[C@](O)([C@](C)(O)C(=O)N[C@@H]2C(=O)N3NCCC[C@@H]3C(=O)N(O)[C@@H](C)C(=O)NCC(=O)N3NCCC[C@H]3C(=O)N(O)[C@H](C)C(=O)O[C@H]2C(C)C)O[C@@H]1C	3	-142	-2	73*
Cc1ccc2[nH]cc(S(=O)(=O)c3cc(F)cc(F)c3)c(=O)c2c1	28	36*	26	7
CCc1ccc(NC(=O)Cc2nnc3cc(-c4nc(C)no4)ccn23)cc1	1	44*	56*	15
COCCCn1c(C(=O)N2CC(C)CC(C)C2)cc2c(=O)n3ccccc3nc21 (stereo not given)	0	nt	-4	1
Cc1cc(C)cc(OC(C)C(=O)N2CCC(c3[nH]nc4nccnc34)CC2)c1 (stereo not given)	1	3	2	7
CC1CCC(NC(=O)c2cnn3c4c(cnc23)CCCCCC4)CC1 (stereo not given)	2	-4	5	5
O=C1c2c(O)cccc2C2(Oc3cccc4cccc(c34)O2)C2OC12 (stereo not given)	28	-6	34*	47*
O=C(CCCCCn1c(=O)[nH]c2ccccc2c1=O)Nc1ccccc1Br	0	1	9	21
Cc1ccccc1C(=O)Nc1cccc(SC(C(=O)Nc2ccc(O)c(C(=O)O)c2)c2ccccc2)c1 (stereo not given)	8	5	13	11
CC(=O)c1cc2c(=O)c3c(C(=O)O)c(O)c(O)cc3oc2c(C(C)=O)c1-c1coc2cc(O)c(O)c(C(=O)O)c2c1=O	1	-139	-3	60*
Cc1ccc(-n2nc(C)c3c2NC(=O)CC3C(=O)c2cc3ccccc3o2)cc1 (stereo not given)	-1	3	33*	10
CCc1ccc(S(=O)(=O)Nc2ccc(-c3nnc(-c4ccccc4)o3)cc2)cc1	9	18	47*	11
COc1ccc2c(c1)C(=O)C/C(=C\c1ccc(Cl)cc1)C2	8	10	8	18
Cc1ccc(C2CCCCCN2S(=O)(=O)c2ccc(C)c(C)c2)s1 (stereo not given)	0	0	5	11
O=S(=O)(c1ccc(-c2ccco2)cc1)C1CCN(Cc2cccnc2)CC1	-2	-7	-3	-3
COc1ccc(-c2cc3nc(C4CCN(C(=O)OC(C)(C)C)CC4)c(C(=O)Nc4ccc(C)c(Cl)c4)cn3n2)cc1	-5	4	16	2
CC(=O)O[C@@H](C/C=C(\C)C(=O)O)[C@@H](C)[C@H]1C[C@H](OC(C)=O)[C@@]2(C)C3=CC[C@H]4C(C)(C)[C@H](OC(C)=O)CC[C@]4(C)C3=CC[C@]12C	57*	93*	95*	92*
CNc1cc(C2CCCN2C(=O)Cc2c(C)nn(C)c2C)nc(C)n1 (stereo not given)	1	2	-1	0
SMILES	UCHL1 block	USP7 inh	USP10 inh	OTUD3 block
COc1c(O)cc(CC(=O)O)c(C(C)=O)c1O	50*	-29	14	78*
Cc1occ2c1C(=O)c1c(O)ccc(O)c1C2	97*	99*	89*	94*
Cn1c(=O)c2nc(-c3ccc(Cl)cc3)nnc2n(C)c1=O	32*	-8	40*	7
COc1ccc(NC(=O)Cn2c(=O)n(C3CCCCC3)c(=O)c3ccccc32)cc1	2	0	6	12
CCCc1cc(=O)n2[nH]c(COc3ccccc3)c(-c3ccccc3)c2n1	6	15	55*	13
O=C(Cn1cc(C(=O)c2ccc(F)cc2)c(=O)c2ccccc21)Nc1ccc2c(c1)OCO2	4	19	47*	16
CCn1c(COc2ccc(Cl)c3cccnc23)nnc1SC(F)F	0	-22	0	19
CC(C)(NC(=O)C1CCCCC1)c1nc2c(c(C(N)=O)n1)OCCO2	-1	81*	0	4
COc1ccc(Cn2c(=O)[nH]c3cc(C(=O)NCCCN4CCN(c5cccc(Cl)c5)CC4)ccc3c2=O)cc1	6	12	60*	20
CC(OC(=O)c1cccc(N(C)C)c1)C(=O)Nc1ncc(Cl)cc1Cl (stereo not given)	75*	2	-3	-2
Cc1ccc(C)c(NC(=O)Cn2cc(C(=O)C3CC3)c3ccccc32)c1	3	35*	46*	15
COc1cccc(NC(=O)CN2C(=O)C3CCCC3=Nc3ccccc32)c1 (stereo not given)	5	4	6	8
O=C1CC(c2ccco2)Cc2[nH]c(=O)c(-c3nc(-c4ccc(Cl)cc4)cs3)cc21 (stereo not given)	13	41*	-10	38*
Cc1nc(Cn2cccc2C(=O)NC2CCCCCC2)no1	0	0	1	1
CCOc1ccccc1C(=O)NCc1c(C)noc1C	1	-11	0	-9
CCCCCC(=O)C(CCCC)c1oc(=O)c(CCCC)c(O)c1CCCC (stereo not given)	10	14	39*	17
O=C(Cn1c(=O)n(CCC(=O)NC2CCCC2)c(=O)c2ccccc21)Nc1ccccc1F	3	6	2	10
Cc1ccc(CNC(=O)CN2CCC3(CC2)N=C(c2ccc(F)cc2)C(=O)N3)cc1	-1	-2	-4	-6
C=C1CCC2[C@](C)(CCC[C@]2(C)C(=O)OC)[C@H]1CCc1ccoc1CNC(C)C (stereo not given in full)	5	11	-3	30*
CC1CC(=O)c2c(O)cccc2O1 (stereo not given)	1	7	5	7
FC(F)(F)c1nc2ccccc2nc1Sc1ccccc1Cl	-2	0	2	1
O=C(Cc1ccc(-n2c(=O)c3ccccc3n(Cc3cccc([N+](=O)[O-])c3)c2=O)cc1)NC1CCCC1	8	18	36*	20
O=C(Nc1nc(-c2ccccc2)ns1)c1ccc2ncsc2c1	2	13	36*	23
CCN1CCN(c2nc(NCCc3cccs3)c3cnn(C)c3n2)CC1	-1	-5	-1	-7
